Compounds with a hit are over-represented: about 2.5% of the library has one in this group of screens.
CHT inh: inhibitors of human choline transporter CHT. CHT-expressing cells, membrane potential dye, choline response; stronger effect = lower value. B-score at 10 µM. 310,000 compounds, 0.86% hits. AID 488975;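 active means B-score over 3 SD under the library average, and starting fluorescence ratio not unusually high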;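 further: choline stimulus applied at its EC90 after an EC20 pre-addition; B-score computed on integrated fluorescence ratio after choline addition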
Target sequence (Q9GZV3 whole entry, looked up): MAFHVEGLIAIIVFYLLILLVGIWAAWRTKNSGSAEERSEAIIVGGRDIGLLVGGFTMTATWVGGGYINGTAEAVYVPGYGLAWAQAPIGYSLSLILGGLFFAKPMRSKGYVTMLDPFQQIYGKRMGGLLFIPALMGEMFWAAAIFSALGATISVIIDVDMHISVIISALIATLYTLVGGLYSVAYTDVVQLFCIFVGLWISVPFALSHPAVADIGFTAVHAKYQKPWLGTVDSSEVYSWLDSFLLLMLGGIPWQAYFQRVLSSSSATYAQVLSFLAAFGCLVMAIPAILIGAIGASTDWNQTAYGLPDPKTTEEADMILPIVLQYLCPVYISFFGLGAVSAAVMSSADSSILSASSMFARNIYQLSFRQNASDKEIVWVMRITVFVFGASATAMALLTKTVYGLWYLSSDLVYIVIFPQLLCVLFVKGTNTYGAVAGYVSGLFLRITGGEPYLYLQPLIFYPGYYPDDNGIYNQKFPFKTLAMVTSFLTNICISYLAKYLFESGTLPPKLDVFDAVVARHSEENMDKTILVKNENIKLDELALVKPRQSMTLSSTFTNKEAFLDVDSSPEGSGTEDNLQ
PKA-R1A act: activators of PKA-R1A complex; PKA-R1A dissociation, Cy5-IP20 fluorescence polarization; scaled: DMSO 0%, 113 µM cGMP 100%; 340,000 compounds, 0.083% hits; P00514+P68181; activation, % at 11.4 µM;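 active means percent activation above the mean of all tested compounds plus 3 SD, cut at about 19% in these data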;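 further: higher means more PKAc released from R1A so a rise in polarization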
CHT allo act: human CHT allosteric activation; B-score at 10 µM; Q9GZV3; AID 488977; CHT-expressing cells, membrane potential dye, choline EC20; stronger effect = higher value; LV-AA mutant CHT in HEK293 cells; 310,000 compounds, 0.49% hits;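 active means initial fluorescence not abnormally high and integrated response B-score, plate-corrected, over 3 SD above library mean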
PKA-R2B activ: PKA-R2B complex activation; P22694+P31323; PKA-R2B holoenzyme dissociation, Cy5-IP20 fluorescence polarization; R2B truncated from residue 108, S112A mutant; 0% DMSO only, 100% 113 µM cGMP; activation, % at 11.4 µM; 340,000 compounds, 0.079% hits; AID 504700;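 active means activation above a cutoff set at the mean over all compounds plus 3 SD, cut at about 18% in these data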;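 further: higher means more holoenzyme dissociation and a rise in polarization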
TMEM16A inh: blocks the mouse calcium-activated chloride channel TMEM16A | 310,000 compounds, 1.2% hits | HEK293 TMEM16A/YFP iodide influx fluorescence, ionomycin | normalized B-score (activity score, 25-100; higher = stronger inhibition) at 10 µM | Q8BHY3;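 active means ratio plate-corrected score three or more library SD toward inhibition, starting fluorescence score within five deviations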;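 further: score derived from kinetic fluorescence span divided by baseline fluorescence per well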
ANO1 activ: mouse TMEM16A channel activation, primary screen; HEK293 TMEM16A/YFP-H148Q/I152L, iodide quench fluorescence; stronger effect = lower value; 340,000 compounds, 0.3% hits; Q8BHY3; B-score at 10 µM;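 active means fluorescence-ratio B-score plate-corrected deviation score at least 3 library SD below zero, with starting fluorescence score within 5 deviations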;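 further: channel opened by trigger with iodide after compound preincubation; score built on the fluorescence ratio of max minus min over baseline; more negative score means more quench and so TMEM16A activation or potentiation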
CHT inh conf: human CHT inhibition, confirmatory screen. shares compounds with CHT inh. CHT-expressing cells, choline membrane potential dye; LV-to-AA substituted CHT, HEK293 cells. CHT activity remaining % of control (stronger effect = lower value), % at 10 µM. 2,400 compounds, 70% hits. AID 493221;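 active means choline transporter activity left, mean of duplicates at 10 µM, below buffer-only control mean minus 3 SD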;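 further: depolarization triggered by choline at its EC90 following an EC20 pre-addition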
HEK293 CHT ctr: activity in parental HEK293 cells lacking CHT. AID 493222. shares compounds with CHT inh. membrane potential dye, choline response; active = decrease or increase beyond buffer ±3SD. 2,400 compounds, 4% hits. membrane potential ratio readout (active if shifted either direction beyond buffer ±3SD; no single direction) at 10 µM;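 further: parental cells lack the transporter so any hit is non-specific; ratio is peak minus trough fluorescence over baseline after EC90 choline challenge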
Large screens that a line does not name were inactive (follow-up assays come after a bar, where shown).

Cc1cc(=O)[nH]c(SCC(=O)c2ccc(C(C)C)cc2)n1	none
O=C(Nc1ccc(Cl)cc1)Nc1ccc(N2CCC(C(F)(F)F)CC2)nc1	CHT inh -6.1 | CHT inh conf inactive | HEK293 CHT ctr inactive
O=[N+]([O-])c1ccc(N2CCCC2)nc1	none (no result: PKA-R1A act, PKA-R2B activ)
CN(CCNC(=O)CN1CCN(Cc2ccccc2Cl)C1=O)Cc1ccccc1	CHT inh -6.5 | CHT inh conf 43% | HEK293 CHT ctr inactive
Cc1oc(-c2ccc(Cl)cc2)nc1CS(=O)CC(=O)NC(C)c1ccccc1 (centres undefined)	CHT inh -6.5 | CHT inh conf 39% | HEK293 CHT ctr inactive
Cc1cccc(N2CCN(C(=O)COc3cc(=O)n(C)c4ccccc34)CC2)c1C	CHT inh -13 | CHT inh conf 31% | HEK293 CHT ctr inactive
CC1CCN(C(=O)CCCOc2cc(=O)n(C)c3ccccc23)CC1	CHT inh -5.9 | CHT inh conf 69% | HEK293 CHT ctr inactive
Cc1nn2c(NCCOCCO)c3c(nc2c1-c1ccccc1)CCCC3	CHT inh -5.2 | CHT inh conf 31% | HEK293 CHT ctr inactive
S=C(NCc1ccccn1)Nc1ccc(Cl)cc1Cl	CHT inh -5.2 | CHT inh conf 53% | HEK293 CHT ctr inactive
O=C(COC(=O)c1cccc(S(=O)(=O)N2CCN(c3ccccc3)CC2)c1)NCC1CCCO1 (centres undefined)	none
CC(=O)Nc1ccc(C2=CC(=O)C[C@H](c3ccc4c(c3)OCO4)C2)cc1	none (no result: CHT inh, CHT allo act, TMEM16A inh)
Cc1ccc(C(=O)CSc2nnc(-c3ccco3)n2C)cc1	CHT inh -5.4 | CHT inh conf 69% | HEK293 CHT ctr inactive
CCc1cc(C(=O)NNC(=S)NC2CCCCC2)cs1	none
Cc1ccsc1C(=O)OCC(=O)NCc1cccs1	none (no result: CHT inh, CHT allo act, TMEM16A inh, ANO1 activ)
O=[N+]([O-])c1ccc(S(=O)(=O)Nc2nnc(C3CCCCC3)s2)cc1	none
CC(C)Sc1nc2ccc(Br)cc2[nH]1	CHT inh -5.5 | CHT inh conf inactive | HEK293 CHT ctr inactive
Cc1cc(N2CCN(c3ccccn3)CC2)n2cc(-c3ccccc3)nc2n1	none
CSCCNC(=O)c1ccc(OC2CCN(CCc3ccccc3)CC2)cc1	CHT inh -5.2 | CHT inh conf 46% | HEK293 CHT ctr 4.8
COc1ccc(C(=O)C2CCCN(C(=O)c3cccnc3OC)C2)c(C)c1 (centres undefined)	none
COc1ccc(OC)c(Nc2nc(N)c([N+](=O)[O-])c(NCc3ccccc3)n2)c1	CHT inh -5 (no result: PKA-R1A act, PKA-R2B activ) | CHT inh conf inactive | HEK293 CHT ctr inactive
CC(C)c1nnc(NC(=O)c2nc(S(=O)(=O)Cc3ccc(F)cc3)ncc2Cl)s1	CHT inh -6.2 | CHT inh conf 19% | HEK293 CHT ctr inactive
Cc1ccc(-c2csc3ncnc(-n4nnc5ccccc54)c23)cc1C	none
Fc1ccccc1CNc1ncnc2sccc12	none
O=c1[nH]c(C(F)(F)F)nc2ccccc12	CHT inh -5.1 | CHT inh conf inactive | HEK293 CHT ctr inactive
O=C(Cn1[nH]c(=O)c2ccccc2c1=O)OCC(=O)N1CCc2ccccc2C1	CHT inh -5.4 | CHT inh conf inactive | HEK293 CHT ctr inactive
CCOc1ccc(NC(=O)CN(C)C(=O)Cc2c(C)nc3ccccc3c2C)cc1OCC	none
Cc1ccc(NC(=O)CN2CCN(C(=O)C3CCCO3)CC2)c(C)c1 (centres undefined)	none
COc1ccc(Cn2cnc3c([N+](=O)[O-])c(C)c(C)cc32)cc1	CHT inh -9.4 | CHT inh conf 34% | HEK293 CHT ctr inactive
Cc1ccc(Nc2cc(C)c3ccc(O)cc3n2)cc1C	none
CCOC(=O)c1cnc2c(C)cc(Cl)cc2c1N1CCN(C)CC1	CHT inh -6.4 | CHT inh conf 34% | HEK293 CHT ctr inactive
Cc1ccc(CS(=O)Cc2ccc(C(=O)N3CCN(c4ccccn4)CC3)o2)cc1 (centres undefined)	none
COc1cccc(N2CCN(C(=O)CC(C)(C)CC3=NS(=O)(=O)c4ccccc4N3)CC2)c1	CHT inh -5.5 | CHT inh conf inactive | HEK293 CHT ctr inactive
CCCCn1nc(-c2ccccc2)c2nc3ccccc3nc21	none (no result: PKA-R1A act, PKA-R2B activ, ANO1 activ)
O=C(c1cc(=O)[nH]c2ccccc12)N1CCN(c2cccc(C(F)(F)F)c2)CC1	none
COCCNc1c2c(nc3c(-c4ccccc4)c(C)nn13)CCCC2	CHT inh -9 | CHT inh conf 66% | HEK293 CHT ctr inactive
COc1ccc(C(C)=O)cc1CSC(=N)N	none
O=C(CN1CCN(S(=O)(=O)c2ccccc2F)CC1)N1CCc2ccccc2C1	none (no result: CHT inh, CHT allo act, TMEM16A inh)
COc1ccc(CCC(=O)N2c3ccccc3CC2C)cc1 (centres undefined)	CHT inh -5.4 | CHT inh conf inactive | HEK293 CHT ctr inactive
O=C(C/C=N/OCc1ccc(Cl)cc1)c1cnc(-c2ccccc2)s1	none
CCn1cc(C(=O)NCCCN2CC(C)CC(C)C2)c(=O)c2cc(S(=O)(=O)N(C)C3CCCCC3)ccc21 (centres undefined)	CHT inh -4.98 | CHT inh conf 44.8% | HEK293 CHT ctr 2.94
O=C(NC1CCCCC1)N1CCN(c2ccc(Cl)cc2)CC1	CHT inh -5.8 | CHT inh conf inactive | HEK293 CHT ctr inactive
CC1Cc2ccccc2N1C(=O)COC(=O)c1ccc(O)cc1 (centres undefined)	CHT inh -5.5 | CHT inh conf 52% | HEK293 CHT ctr inactive
O=C(C1CCCN(c2ncnc3c2nc2n3CCCCC2)C1)N1CCN(c2ccccc2F)CC1 (centres undefined)	CHT inh -8.9 | CHT inh conf -11% | HEK293 CHT ctr inactive
N#CC1=C(SCC(=O)NC2CC2)NC(=O)C(C#N)C12CCCCC2 (centres undefined)	none
COc1ccc(S(=O)(=O)Nc2ccccc2-c2nnn(CC(=O)Nc3ccccc3OC)n2)cc1	none
CCn1c(SCC(=O)N=Nc2c(O)[nH]c3ccccc23)nc2ccccc21	CHT inh -7 | CHT inh conf 54% | HEK293 CHT ctr inactive
COC(=O)[C@]1(CC(C)C)N[C@H](c2ccc(SC3CCCCC3)c(OC)c2)[C@@H]2C(=O)N(C)C(=O)[C@@H]21	none
CCCCOc1cccc(C(=O)NNC(=S)NC2CCCCC2)c1	CHT inh -8.8 | CHT inh conf 69% | HEK293 CHT ctr inactive
O=C(O)CC1=C(O)C(=O)N(c2ccccc2)C1c1ccccc1 (centres undefined)	none
Cc1ccccc1N/N=C/c1c(C)nc2ccccn12	CHT inh -13 | CHT inh conf inactive | HEK293 CHT ctr inactive
